The whole screen tested about 39,000 compounds, of which about 1,500 (3.8%) were called active. This is one part of a sample in which actives are shown more often than they occur.
These molecules were tested on HSkMC (human skeletal muscle cells) (assay: cytotoxicity call (relative viability < 0.9)). Conditions: 10 µM.
In the case of O=C(C[C@H]1CC[C@H](NS(=O)(=O)c2ccc(F)cc2)[C@H](CO)O1)N1CCC(Cc2ccccc2)CC1, the cytotoxicity call was “inactive”.
For Cc1noc(C)c1S(=O)(=O)N(C)C[C@H]1OCc2cnnn2CCCC(=O)N([C@H](C)CO)C[C@H]1C, the cytotoxicity call was “inactive”.
In the case of COC(=O)CCn1ccc(=O)[nH]c1=O, the cytotoxicity call was “inactive”.
In the case of C[C@@H]1CN([C@H](C)CO)C(=O)Cc2cc(NS(=O)(=O)c3ccccc3)ccc2O[C@@H]1CN(C)Cc1ccc(C(=O)O)cc1, the cytotoxicity call was “inactive”.
COc1ccc(NC(=O)Nc2ccc3c(c2)C(=O)N([C@H](C)CO)C[C@@H](C)[C@@H](CN(C)Cc2ccc(C(F)(F)F)cc2)O3)cc1 was tested, and the cytotoxicity call was “inactive”.
C[C@@H]1CN([C@@H](C)CO)C(=O)c2c(c3ccccc3n2C)-c2ccccc2CO[C@@H]1CN(C)Cc1ccc(-c2ccccc2)cc1 was tested, and the cytotoxicity call was “active”.
With C[C@H](CO)N1C[C@H](C)[C@H](CN(C)Cc2ccc(C(F)(F)F)cc2)Oc2ccc(NS(C)(=O)=O)cc2CC1=O the cytotoxicity call was “inactive”.
Cn1cnc(CCNC(=O)C[C@H]2CC[C@@H]3[C@H](COC[C@H](O)CN3C(=O)Nc3ccc(C(F)(F)F)cc3)O2)c1 was tested, and the cytotoxicity call was “inactive”.
For C[C@H]1CN([C@@H](C)CO)C(=O)Cc2cc(NC(=O)Nc3ccc4c(c3)OCO4)ccc2O[C@@H]1CN(C)Cc1ccc(-c2ccccc2)cc1, the cytotoxicity call was “inactive”.
In the case of CCS(=O)(=O)Nc1ccc2c(c1)C(=O)N(C)[C@H]1CC[C@@H](CC(=O)NCCCN3CCOCC3)O[C@H]1CO2, the cytotoxicity call was “inactive”.
For C[C@@H]1CN([C@H](C)CO)C(=O)c2cc(NC(=O)Nc3ccccc3)ccc2O[C@@H]1CN(C)Cc1ccc(C(F)(F)F)cc1, the cytotoxicity call was “active”.
O=C1OCc2cc(-n3cnnn3)ccc21 was tested, and the cytotoxicity call was “inactive”.
C[C@@H]1CN([C@H](C)CO)C(=O)c2cc(NC(=O)Nc3ccc4c(c3)OCO4)ccc2O[C@H]1CN(C)C(=O)Nc1cccc2ccccc12 was tested, and the cytotoxicity call was “inactive”.
C[C@H](N)C(=O)N1CCc2ccccc2C1 was tested, and the cytotoxicity call was “inactive”.
With CC(C)(C)CC(C)(C)c1cc(Cc2cc(C(C)(C)CC(C)(C)C)cc(-n3nc4ccccc4n3)c2O)c(O)c(-n2nc3ccccc3n2)c1 [listing 2 of 2 here] the cytotoxicity call was “inactive”.
For O=C(C[C@H]1CC[C@H]2[C@@H](COC[C@@H](O)CN2S(=O)(=O)c2ccccc2)O1)N1CCc2ccccc2C1, the cytotoxicity call was “inactive”.
C[C@H](CO)N1C[C@H](C)[C@H](CN(C)C(=O)Nc2cccc3ccccc23)OCCCC[C@H](C)Oc2ccc(NC(=O)Nc3ccc(C(F)(F)F)cc3)cc2C1=O was tested, and the cytotoxicity call was “inactive”.
In the case of C[C@@H]1CN([C@@H](C)CO)C(=O)c2cc(NC(=O)Nc3ccc(F)cc3)ccc2O[C@H]1CN(C)Cc1ccc(C(F)(F)F)cc1, the cytotoxicity call was “active”.
COc1ccc(S(=O)(=O)Nc2ccc3c(c2)C(=O)N([C@@H](C)CO)C[C@@H](C)[C@@H](CN(C)Cc2ccc(C(F)(F)F)cc2)OCCCC[C@@H](C)O3)cc1 was tested, and the cytotoxicity call was “inactive”.
With COc1ccc(NC(=O)N(C)C[C@H]2OCCCC[C@@H](C)Oc3ccc(NC(=O)CCC(F)(F)F)cc3C(=O)N([C@H](C)CO)C[C@H]2C)cc1 the cytotoxicity call was “inactive”.
For C[C@H](CO)N1C[C@H](C)[C@H](CN(C)Cc2ccc(-c3ccccc3)cc2)Oc2ccc(NC(=O)Cc3cn(C)c4ccccc34)cc2C1=O, the cytotoxicity call was “active”.
With C[C@@H]1CCCCO[C@@H](CN(C)Cc2ccc(C(F)(F)F)cc2)[C@@H](C)CN([C@@H](C)CO)C(=O)c2cc(NC(=O)Cc3ccccc3)ccc2O1 the cytotoxicity call was “inactive”.
C[C@H]1CN([C@@H](C)CO)C(=O)c2cccc(NS(=O)(=O)c3ccc(Cl)cc3)c2O[C@@H]1CN(C)C(=O)Nc1ccc(C(F)(F)F)cc1 was tested, and the cytotoxicity call was “inactive”.
In the case of CC1=Nc2ccccc2NC(C)(C)C1, the cytotoxicity call was “inactive”.
COc1ccc(NC(=O)Nc2ccc3c(c2)C(=O)N([C@@H](C)CO)C[C@H](C)[C@@H](CN(C)C(=O)Nc2ccc(F)cc2)OCCCC[C@H](C)O3)cc1 was tested, and the cytotoxicity call was “inactive”.
CC(C)(C)S(=O)N1Cc2cc(C(=O)Nc3ccc(-c4ccccc4)cc3)nc(-c3cccc(-c4cccc(F)c4)c3)c2[C@@H]1CCO (some centres undefined) was tested, and the cytotoxicity call was “active”.
In the case of OCc1ccccc1-c1ccccc1, the cytotoxicity call was “inactive”.
COc1ccc(S(=O)(=O)Nc2ccc3c(c2)C(=O)N([C@H](C)CO)C[C@@H](C)[C@@H](CN(C)Cc2ccc(Oc4ccccc4)cc2)O3)cc1 was tested, and the cytotoxicity call was “inactive”.
CCC(C)n1ncn(-c2ccc(N3CCN(c4ccc(OCC5COC(Cn6cncn6)(c6ccc(Cl)cc6Cl)O5)cc4)CC3)cc2)c1=O.Cl.Cl (centres undefined) was tested, and the cytotoxicity call was “inactive”.
For Cc1ccc(S(=O)(=O)N(C)C[C@H]2Oc3ccc(N(C)C)cc3CC(=O)N([C@H](C)CO)C[C@@H]2C)cc1, the cytotoxicity call was “inactive”.
C[C@H](CO)N1C[C@H](C)[C@H](CN(C)Cc2ccccc2)Oc2ccc(NS(=O)(=O)c3cn(C)cn3)cc2CC1=O was tested, and the cytotoxicity call was “inactive”.
C[C@H]1CN([C@@H](C)CO)C(=O)c2cc(NS(=O)(=O)c3cn(C)cn3)ccc2O[C@@H]1CN(C)Cc1ccc(C(=O)O)cc1 was tested, and the cytotoxicity call was “inactive”.
Cc1cc(OCCCS(C)(=O)=O)cc(C)c1-c1cccc(COc2ccc3c(c2)OC[C@H]3CC(=O)O)c1 was tested, and the cytotoxicity call was “active”.
In the case of C[C@H](O)C#Cc1ccc2c(c1)O[C@H](CN(C)C(=O)CN(C)C)[C@H](C)CN([C@@H](C)CO)S2(=O)=O, the cytotoxicity call was “inactive”.
C[C@@H](C(=O)N(C)C[C@H]1OCc2ccccc2-c2c(n(C)c3ccccc23)C(=O)N([C@@H](C)CO)C[C@@H]1C)c1ccccc1 was tested, and the cytotoxicity call was “inactive”.
COc1ccc(S(=O)(=O)N(C)C[C@@H]2Oc3ccc(NC(=O)NC(C)C)cc3CC(=O)N([C@H](C)CO)C[C@@H]2C)cc1 was tested, and the cytotoxicity call was “inactive”.
In the case of C[C@@H]1CCCCO[C@H](CN(C)CC2CCCCC2)[C@@H](C)CN([C@H](C)CO)C(=O)c2cc(NC(=O)Nc3ccccc3)ccc2O1, the cytotoxicity call was “inactive”.
With CC(C)(C)CC(C)(C)c1cc(Cc2cc(C(C)(C)CC(C)(C)C)cc(-n3nc4ccccc4n3)c2O)c(O)c(-n2nc3ccccc3n2)c1 [listing 1 of 2 here] the cytotoxicity call was “inactive”.
With C[C@@H]1CN([C@@H](C)CO)C(=O)c2ccccc2-c2ccccc2CO[C@@H]1CN(C)Cc1ccc(Cl)c(Cl)c1 the cytotoxicity call was “inactive”.
COc1ccc(CN(C)C[C@H]2Oc3ccc(NC(=O)Nc4ccc(C(F)(F)F)cc4)cc3C(=O)N([C@H](C)CO)C[C@@H]2C)cc1 was tested, and the cytotoxicity call was “inactive”.

— the antibiotic and cytotoxicity screens of Wong et al. (2023)
